Source: PubChem BioAssay
Active and inactive are the calls of the source. The rule behind the calls is not given here.

These molecules were tested against Pantothenate synthetase (Mycobacterium tuberculosis (strain ATCC 25618 / H37Rv)) (UniProt P9WIL5) (assay: Coupled enzyme confirmation of inhibitors against recombinant Mtb PanC (AID 375;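 note: 0% = full reaction with vehicle and 100% = no enzyme background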)). Conditions: coupled enzyme assay; at 10 µM, stronger effect = higher value.
Pantothenate synthetase (Mycobacterium tuberculosis (strain ATCC 25618 / H37Rv)), sequence (P9WIL5 whole entry, looked up): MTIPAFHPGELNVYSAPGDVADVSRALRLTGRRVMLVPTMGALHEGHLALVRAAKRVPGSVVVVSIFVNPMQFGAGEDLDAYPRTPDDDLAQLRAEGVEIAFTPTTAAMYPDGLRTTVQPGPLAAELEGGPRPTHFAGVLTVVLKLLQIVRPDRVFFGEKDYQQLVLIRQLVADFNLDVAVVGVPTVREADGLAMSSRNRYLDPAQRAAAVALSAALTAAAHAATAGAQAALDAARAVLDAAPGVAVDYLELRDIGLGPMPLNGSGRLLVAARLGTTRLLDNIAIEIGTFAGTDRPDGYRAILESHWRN

SMILES	inhibition
CCn1c(SCC(=O)Nc2ccc3c(c2)OCO3)nnc1-c1ccccc1O	2% (inactive)
O=C(Cn1cccc1C(=O)c1ccccc1)NCCN1CCOCC1	0% (inactive)
O=C(Nc1ccncc1)c1cc2ccccc2o1	3% (inactive)
O=C(CC1(O)C(=O)Nc2ccccc21)c1ccc2c(c1)OCO2 (centres undefined)	0% (inactive)
Cc1[nH]c2ccccc2c1Cc1nnc(SCC(=O)NCc2ccco2)o1	1% (inactive)
CCOC(=O)Cn1c(CCC(=O)O)ccc1-c1ccc(F)cc1	3% (inactive)
C/C(=C\C(=O)O)CC(=O)O	0% (inactive)
FC(F)(F)c1cc(-c2ccco2)nc(NCc2ccco2)n1	0% (inactive)
CCOC(=O)c1cc2sccc2n1CC(=O)Nc1ccc(OC)cc1OC	0% (inactive)
COC(=O)c1ccsc1NC(=O)CN1C(=O)CCC1=O	0% (inactive)
O=C(CCNS(=O)(=O)c1cccc2nsnc12)Nc1ccc2c(c1)OCCO2	0% (inactive)
CCCc1[nH]nc2c1C(c1cccc(OC(=O)c3ccco3)c1)C(C#N)=C(N)O2 (centres undefined)	1% (inactive)
CC(C)(C)n1ncc2c(=O)n(CC(=O)NCc3ccccc3)cnc21	0% (inactive)
COc1ccccc1CC(=O)NCC1CCCO1 (centres undefined)	0% (inactive)
COCCNC(=O)c1ccc(CS(=O)(=O)c2c(Cl)cccc2Cl)o1	0% (inactive)
O=S(=O)(NC1=NCCC1)c1cccs1	0% (inactive)
COc1ccc(C)cc1C(=O)CCC(=O)Nc1ccccc1N1CCOCC1	2% (inactive)
O=C(CN1C(=O)COc2ccccc21)NCCN1CCc2ccccc2C1	7% (inactive)
c1nc(NCC2CCCO2)c2[nH]cnc2n1 (centres undefined)	0% (inactive)
Cc1cccc(N2CCN(C(=O)C3CCCN(S(=O)(=O)c4c(C)noc4C)C3)CC2)c1C (centres undefined)	0% (inactive)

SMILES	inhibition
Cn1c(=O)[nH]c(=O)c2c1nc(N1CCCCCC1)n2CCCSc1nc2ccccc2o1	8% (inactive)
O=C(CN(Cc1ccc(F)cc1)C(=O)c1ccco1)NCc1ccc(F)cc1	0% (inactive)
[N-]=[N+]=CC(=O)CC(c1ccccc1)N1C(=O)c2ccccc2C1=O (centres undefined)	0% (inactive)
O=C(CSc1nnc(-c2ccccc2)c(-c2ccccc2)n1)N1CCOCC1	0% (inactive)
CCOC(=O)N1CCN(C(=O)c2ccc(CS(=O)(=O)c3ccc(OC)cc3)o2)CC1	1% (inactive)
CCOc1ccc(C(=O)Cc2ccc3oc(C(=O)O)cc3c2)c(O)c1	7% (inactive)
COCCn1nnnc1CN(Cc1cccnc1)Cc1cc2cc(OC)ccc2[nH]c1=O	6% (inactive)
N#CCCN1CCN(S(=O)(=O)c2ccc(S(=O)(=O)NC3CCCC3)cc2)CC1	0% (inactive)
Cc1ccc(CCC(=O)Nc2ccc(S(N)(=O)=O)cc2)o1	1% (inactive)
CCOC(=O)C1CCN(Cc2ccc(C(=O)OC)cc2)CC1	1% (inactive)
CCOC(=O)c1ccc(COC(=O)c2cc3ccccc3oc2=O)o1	0% (inactive)
Cc1ccc(C(=O)CCC2CCCC2=O)cc1 (centres undefined)	0% (inactive)
CCOC(=O)c1cccc(NC(=O)Cn2cnc3c2c(=O)n(C)c(=O)n3C)c1	4% (inactive)
O=C(NCCCN1CCCC1=O)c1ccc2c(c1)NC(=O)C(N1CCOCC1)S2 (centres undefined)	2% (inactive)
COc1ccc2c(c1)cc(C(=O)O)n2C	6% (inactive)
O=C(CCn1c(=S)[nH]c2cc3c(cc2c1=O)OCO3)N1CCN(C2CCCCC2)CC1	0% (inactive)
CCCCNc1cc(C)oc(=O)c1C(C)=O	4% (inactive)
O=S(=O)(Nc1ccn(-c2ccccc2)n1)c1ccc(Br)cc1	0% (inactive)
CC(C)Cn1c(=O)c(C(=O)NCc2ccccn2)c(O)c2ccccc21	0% (inactive)
